Reference: PubChem BioAssay (EPA / NIEHS)
The source made the active and inactive calls. How the source made its calls: active means hit-call score of the fitted dose curve at least 0.9, where 1 is the maximum; inactive means score below 0.9.

Tests used:
Conditions in all cases: mRNA level, 48 h; actives raise or lower the signal
[1] = read-out: Ezrin (EZR), EZR (gene 7430); assay: LTEA_HepaRG_EZR: Life Technologies and Expression Analysis (LTEA) Assay for Ezrin (EZR) using HepaRG (AID 2283491)
Method in brief: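 Differentiated human HepaRG cells, 48 h after plating, were exposed in serum-free induction medium for 48 hours to eight half-log concentrations up to 100 uM in 0.5% DMSO. EZR mRNA was measured by TaqMan qRT-PCR, normalized to ACTB, GAPDH and POLR2A, and fitted bidirectionally against DMSO.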

[2] = read-out: Cytochrome P450 3A7 (Homo sapiens) (UniProt P24462); assay: LTEA_HepaRG_CYP3A7: Life Technologies and Expression Analysis (LTEA) Assay for CYP3A7 using HepaRG (AID 2283492)
Method in brief: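 Cells were thawed, plated, cultured 48 h, then treated for a further 48 h with chemicals (eight-point half-log series from 100 uM, 0.5% DMSO). RNA was isolated and CYP3A7 expression quantified by qRT-PCR normalised to ACTB, GAPDH and POLR2A.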

CYP3A5 (gene 1577) = assay: LTEA_HepaRG_CYP3A5: Life Technologies and Expression Analysis (LTEA) Assay for CYP3A5 using HepaRG (AID 2283493)
Method in brief: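 Readout was CYP3A5 mRNA by qRT-PCR. HepaRG cultures were exposed for 48 h in serum-free induction medium to chemicals at up to 100 uM, and responses were fitted in both directions relative to DMSO vehicle.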

[3] = read-out: Fatty Acid-Binding Protein 1 (FABP1), FABP1 (gene 2168); assay: LTEA_HepaRG_FABP1: Life Technologies and Expression Analysis (LTEA) Assay for Fatty Acid-Binding Protein 1 (FABP1) using HepaRG (AID 2283494)
Method in brief: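 Values reflect bidirectional concentration-response fitting of FABP1 mRNA change against 0.5% DMSO controls. Human HepaRG cultures received eight half-log doses (top 100 uM) for 48 h; expression quantified by TaqMan qRT-PCR with housekeeping-gene normalization.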

[4] = read-out: Cytochrome P450 4A22 (Homo sapiens) (UniProt Q5TCH4); assay: LTEA_HepaRG_CYP4A22: Life Technologies and Expression Analysis (LTEA) Assay for Cytochrome P450 4A22 (CYP4A22) using HepaRG (AID 2283495)
Method in brief: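 Cryopreserved HepaRG cells, plated and cultured 48 h, then switched to serum-free induction medium and treated 48 h (duplicates, up to 100 uM, half-log steps, 0.5% DMSO). Expression change of CYP4A22 was fitted bidirectionally against vehicle.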

[5] = read-out: Cytochrome P450 7A1 (Homo sapiens) (UniProt P22680); assay: LTEA_HepaRG_CYP7A1: Life Technologies and Expression Analysis (LTEA) Assay for Cytochrome P450 7A1 (CYP7A1) using HepaRG (AID 2283496)
Method in brief: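 Using 0.5% DMSO as vehicle and baseline, chemicals were tested in duplicate over an 8-point range from 100 uM on HepaRG cells for 48 h; qRT-PCR signals were normalised to ACTB, GAPDH and POLR2A.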

[6] = read-out: Glutathione S-Transferase (GSTA2), GSTA2 (gene 2939); assay: LTEA_HepaRG_GSTA2: Life Technologies and Expression Analysis (LTEA) Assay for Glutathione S-Transferase (GSTA2) using HepaRG (AID 2283497)
Method in brief: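 Oxidative-stress marker GSTA2 is quantified by TaqMan qRT-PCR in HepaRG cultures treated 48 h across an eight-point range to 100 uM. Expression is normalized to endogenous controls and compared with 0.5% DMSO vehicle.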

[7] = read-out: Glutamate-cysteine ligase catalytic (GCLC), GCLC (gene 2729); assay: LTEA_HepaRG_GCLC: Life Technologies and Expression Analysis (LTEA) Assay for Glutamate-cysteine ligase catalytic (GCLC) using HepaRG (AID 2283498)
Method in brief: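 Oxidative-stress marker GCLC is measured as mRNA change in human HepaRG liver cells after 48 h chemical treatment in 0.5% DMSO, eight concentrations from 100 uM. Activity is fitted bidirectionally against vehicle.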

[8] = read-out: growth arrest and DNA damage 45 (GADD45G), GADD45G (gene 10912); assay: LTEA_HepaRG_GADD45G: Life Technologies and Expression Analysis (LTEA) Assay for growth arrest and DNA damage 45 (GADD45G) using HepaRG (AID 2283499)
Method in brief: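 Human hepatic HepaRG line treated 48 h with chemicals (eight concentrations, half-log steps from 100 uM); transcript induction or repression of GADD45G scored by qRT-PCR versus DMSO vehicle.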

[9] = read-out: Glutathione S-transferase M3 (GSTM3), GSTM3 (gene 2947); assay: LTEA_HepaRG_GSTM3: Life Technologies and Expression Analysis (LTEA) Assay for Glutathione S-transferase M3 (GSTM3) using HepaRG (AID 2283501)
Method in brief: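 Changes in GSTM3 expression, an oxidative-stress marker, were scored by bidirectional curve fitting against 0.5% DMSO vehicle. Human HepaRG cultures received chemicals for 48 h in duplicate, highest concentration 100 uM with half-log dilutions.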

[10] = read-out: Heat shock 70 kDa protein 1 (HSPA1A), gene 3303; assay: LTEA_HepaRG_HSPA1A: Life Technologies and Expression Analysis (LTEA) Assay for Heat shock 70 kDa protein 1 (HSPA1A) using HepaRG (AID 2283502)
Method in brief: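 An oxidative-stress marker readout: HepaRG cells treated 48 h in duplicate with an eight-point series (highest 100 uM) had HSPA1A mRNA quantified by TaqMan qRT-PCR. Activity was fitted in both directions using 0.5% DMSO as baseline.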

[11] = read-out: Hypoxia-inducible factor 1-alpha (Homo sapiens) (UniProt Q16665); assay: LTEA_HepaRG_HIF1A: Life Technologies and Expression Analysis (LTEA) Assay for Hypoxia-inducible factor 1 (HIF1A) Trancription factor using HepaRG (AID 2283503);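 further: HIF1A transcript by TaqMan qRT-PCR normalized to ACTB GAPDH and POLR2A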
Method in brief: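 Gain- or loss-of-signal HIF1A mRNA changes are fitted against a DMSO baseline. HepaRG cultures receive eight concentrations, highest 100 uM, for 48 h in serum-free induction medium with 0.5% DMSO.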

[12] = read-out: 3-Hydroxy-3-Methylglutaryl-CoA Synthase 2 (HMGCS2), HMGCS2 (gene 3158); assay: LTEA_HepaRG_HMGCS2: Life Technologies and Expression Analysis (LTEA) Assay for 3-Hydroxy-3-Methylglutaryl-CoA Synthase 2 (HMGCS2) using HepaRG (AID 2283504)
Method in brief: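 Expression of HMGCS2 in human HepaRG liver cells is measured by qRT-PCR 48 h after dosing (highest 100 uM, half-log series, 0.5% DMSO). Values come from bidirectional concentration-response fitting with DMSO as baseline.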

HGF (gene 3082) = assay: LTEA_HepaRG_HGF: Life Technologies and Expression Analysis (LTEA) Assay for Hepatocyte Growth Facto (HGF) using HepaRG (AID 2283505)
Method in brief: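 Gain or loss of HGF mRNA in human HepaRG liver cells after 48 h chemical exposure; eight concentrations up to 100 uM with 0.5% DMSO vehicle, quantified by TaqMan qRT-PCR.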

[13] = read-out: Insulin Like Growth Factor 1 (IGF1), IGF1 (gene 3479); assay: LTEA_HepaRG_IGF1: Life Technologies and Expression Analysis (LTEA) Assay for Insulin Like Growth Factor 1 (IGF1) using HepaRG (AID 2283506)
Method in brief: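 Endpoint: IGF1 mRNA change by qRT-PCR, housekeeping-normalized, fitted bidirectionally relative to 0.5% DMSO vehicle. Human HepaRG cells were treated 48 h in serum-free induction medium, eight half-log concentrations topping at 100 uM.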

[14] = read-out: Intercellular Adhesion Molecule 1 (ICAM1), ICAM1 (gene 3383); assay: LTEA_HepaRG_ICAM1: Life Technologies and Expression Analysis (LTEA) Assay for Intercellular Adhesion Molecule 1 (ICAM1) using HepaRG (AID 2283507)
Method in brief: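 Gain or loss of transcript in HepaRG hepatic cells is quantified by qRT-PCR after 48 h chemical exposure (up to 100 uM, half-log steps), with DMSO as baseline.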

[15] = read-out: Insulin-like growth factor-binding protein 1 (IGFBP1), IGFBP1 (gene 3484); assay: LTEA_HepaRG_IGFBP1: Life Technologies and Expression Analysis (LTEA) Assay for Insulin-like growth factor-binding protein 1 (IGFBP1) using HepaRG (AID 2283508)
Method in brief: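 mRNA induction or loss was quantified by qRT-PCR after 48 h chemical exposure of human HepaRG cells, with 0.5% DMSO as vehicle and baseline. Concentration-response over eight points up to 100 uM.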

[16] = read-out: Interleukin 6 (IL6), IL6 (gene 3569); assay: LTEA_HepaRG_IL6: Life Technologies and Expression Analysis (LTEA) Assay for Interleukin 6 (IL6) using HepaRG (AID 2283509)
Method in brief: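 Changes in IL6 mRNA, up or down relative to 0.5% DMSO controls, were derived from concentration-response curves in human HepaRG cells treated for 48 h at up to 100 uM, with ACTB, GAPDH and POLR2A as normalizers.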

[17] = read-out: Glutamate-cysteine ligase regulatory (GCLM), GCLM (gene 2730); assay: LTEA_HepaRG_GCLM: Life Technologies and Expression Analysis (LTEA) Assay for Glutamate-cysteine ligase regulatory (GCLM) using HepaRG (AID 2283500)
Method in brief: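 In this multiplexed HepaRG gene-expression assay, GCLM mRNA change after 48 h treatment (8 concentrations, max 100 uM) was scored against DMSO by bidirectional curve fitting.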

Chain of Cytochrome P450 3A7 (Homo sapiens) (P24462 whole entry, looked up): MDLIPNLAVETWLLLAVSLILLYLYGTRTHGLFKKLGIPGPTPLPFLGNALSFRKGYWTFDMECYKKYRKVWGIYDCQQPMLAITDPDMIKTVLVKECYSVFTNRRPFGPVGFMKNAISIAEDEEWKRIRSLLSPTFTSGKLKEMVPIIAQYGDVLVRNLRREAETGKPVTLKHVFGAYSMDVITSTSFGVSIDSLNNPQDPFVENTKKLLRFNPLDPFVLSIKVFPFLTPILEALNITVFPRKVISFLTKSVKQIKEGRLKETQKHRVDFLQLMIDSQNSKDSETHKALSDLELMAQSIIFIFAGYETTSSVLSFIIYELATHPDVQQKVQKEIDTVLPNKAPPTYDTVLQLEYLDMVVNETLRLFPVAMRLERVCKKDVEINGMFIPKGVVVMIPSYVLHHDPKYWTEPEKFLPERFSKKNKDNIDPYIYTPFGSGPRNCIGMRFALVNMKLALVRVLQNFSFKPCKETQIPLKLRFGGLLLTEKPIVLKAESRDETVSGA
Chain of Hypoxia-inducible factor 1-alpha (Homo sapiens) (Q16665 whole entry, looked up): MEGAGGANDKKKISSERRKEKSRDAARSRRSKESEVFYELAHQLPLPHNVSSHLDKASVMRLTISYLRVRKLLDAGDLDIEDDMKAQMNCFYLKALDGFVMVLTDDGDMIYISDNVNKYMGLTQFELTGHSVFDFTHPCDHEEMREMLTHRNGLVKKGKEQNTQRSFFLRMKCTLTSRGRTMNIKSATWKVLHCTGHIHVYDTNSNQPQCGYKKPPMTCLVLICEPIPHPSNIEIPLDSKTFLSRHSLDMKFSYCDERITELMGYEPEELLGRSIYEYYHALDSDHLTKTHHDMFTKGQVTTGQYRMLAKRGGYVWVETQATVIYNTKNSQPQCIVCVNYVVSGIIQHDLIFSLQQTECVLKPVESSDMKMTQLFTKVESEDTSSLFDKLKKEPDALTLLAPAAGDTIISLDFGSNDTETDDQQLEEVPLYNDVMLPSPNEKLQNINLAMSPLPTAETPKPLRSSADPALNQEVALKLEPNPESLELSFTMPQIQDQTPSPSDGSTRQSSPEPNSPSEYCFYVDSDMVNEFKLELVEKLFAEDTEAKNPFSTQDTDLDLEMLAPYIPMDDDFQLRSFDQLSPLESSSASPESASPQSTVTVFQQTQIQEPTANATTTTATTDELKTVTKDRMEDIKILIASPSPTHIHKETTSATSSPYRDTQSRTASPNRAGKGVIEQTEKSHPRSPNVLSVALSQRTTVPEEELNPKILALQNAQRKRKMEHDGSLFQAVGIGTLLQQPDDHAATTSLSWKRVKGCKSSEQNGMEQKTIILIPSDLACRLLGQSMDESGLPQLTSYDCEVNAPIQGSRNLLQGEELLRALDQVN

Compound | outcome [1] | outcome [2] | outcome (CYP3A5 (gene 1577)) | outcome [3] | outcome [4] | outcome [5] | outcome [6] | outcome [7] | outcome [8] | outcome [9] | outcome [10] | outcome [11] | outcome [12] | outcome (HGF (gene 3082)) | outcome [13] | outcome [14] | outcome [15] | outcome [16] | AC50 [17]
CCCCCCCCN(C)CCCCCCCC | inactive | inactive | inactive | inactive | inactive | inactive | inactive | inactive | inactive | inactive | inactive | inactive | inactive | inactive | inactive | inactive | inactive | inactive | 
O=C(OCCCCCCOC(=O)c1ccccc1)c1ccccc1 | inactive | inactive | inactive | inactive | inactive | inactive | inactive | inactive | inactive | inactive | inactive | inactive | inactive | inactive | inactive | inactive | inactive | inactive | 
O=CCCCC=O | inactive | inactive | inactive | inactive | inactive | inactive | inactive | inactive | inactive | inactive | inactive | inactive | inactive | inactive | inactive | inactive | inactive | inactive | 236 nM (active)
